The record followed here is PubChem BioAssay.

Assay [1] is described as follows: rapamycin-like changes in RPL19A-GFP expression – cell-based, S. cerevisiae, multiplex flow cytometry, primary screen (AID 1862; in the data active means percent of DMSO control GFP below about 86%;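 further: lower values mimic rapamycin by blocking the RPL19A rise seen in DMSO cells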). Particulars: S. cerevisiae RPL19A-GFP strain, flow cytometry fluorescence, 3 h; at 10 µM; stronger effect = lower value. (Flow cytometry measures light scatter and fluorescence of single cells or particles in a stream.)
Assay [2] is described as follows: TOR pathway GLN3 branch reporter MEP2-GFP changes – S. cerevisiae, multiplex flow cytometry, primary screen (AID 1867;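 active means GFP response, as percent of the DMSO control, above the screen-wide mean plus 3 SD, about 139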;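 further: median GFP channel fluorescence of barcode-gated MEP2-GFP cells measured by flow cytometry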). The conditions noted are these: S. cerevisiae MEP2-GFP strain, 3 h, at 10 µM, stronger effect = higher value, 100% means same as DMSO wells.
Assay [3] in a line: TOR pathway RTG branch CIT2 reporter changes – S. cerevisiae, GFP fusion, multiplex flow cytometry, primary screen (AID 1870;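 active means percent response above a set limit, the screen-wide mean plus 3 SD, cut at about 130% in these data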;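 further: barcoded CIT2-GFP strain pooled with four other GFP strains with rapamycin as positive control; median GFP fluorescence per well over plate mean of DMSO wells so 100% = DMSO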). The conditions noted are these: S. cerevisiae CIT2-GFP expression, 3 h, at 10 µM, stronger effect = higher value.
A short description of assay [4]: TOR pathway LAP4-GFP level changes – S. cerevisiae, multiplex flow cytometry, primary screen (AID 1873;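 active means GFP signal, as percent of the solvent control, above the screen mean plus 3 SD, about 149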). The conditions noted are these: S. cerevisiae LAP4-GFP expression, 3 h, at 10 µM, stronger effect = higher value.
Assay [5] can be described thus: reduced mouse 2C T cell binding to pMHC/ICAM-1 vesicles – MLPCN validation set, flow cytometry, LFA-1/ICAM-1 modulator project, pilot screen (AID 2523;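 active means response below a set limit, under 55% cells CD8-positive and vesicle-bound, and CD8 cells' 90th-percentile brightness under 279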;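 on vesicle binding response: mean PE anti-B7-1 fluorescence of CD8+ cells relative to row control; 100% = QL9-loaded vesicles with DMSO vehicle in the same plate row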). Particulars: 2C mouse CD8+ T cells, at 7 µM, stronger effect = lower value; double positive events: measured here: CD8+/vesicle+ event percentage.
For assay [6], the target named is Integrin beta-1 (Homo sapiens) + Integrin alpha-4 (Homo sapiens) (UniProt P13612+P05556). As to the kind of experiment: alpha4beta1 integrin LIBS antibody binding reduction – U937 cells, HUTS-21 mAb, flow cytometry, validation set, VLA-4 allosteric modulator project, pilot screen (AID 2674).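 Further: antibody binding induced by the VLA-4 ligand LDV present at three times its Kd; 0% = LDV ligand with antibody and no compound and 100% = antibody without LDV.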 Particulars: HUTS-21 LIBS mAb binding, at 6.7 µM, stronger effect = higher value, binding induced by LDV ligand.
Chain of Integrin beta-1 (Homo sapiens) + Integrin alpha-4 (Homo sapiens) (P05556 whole entry, looked up): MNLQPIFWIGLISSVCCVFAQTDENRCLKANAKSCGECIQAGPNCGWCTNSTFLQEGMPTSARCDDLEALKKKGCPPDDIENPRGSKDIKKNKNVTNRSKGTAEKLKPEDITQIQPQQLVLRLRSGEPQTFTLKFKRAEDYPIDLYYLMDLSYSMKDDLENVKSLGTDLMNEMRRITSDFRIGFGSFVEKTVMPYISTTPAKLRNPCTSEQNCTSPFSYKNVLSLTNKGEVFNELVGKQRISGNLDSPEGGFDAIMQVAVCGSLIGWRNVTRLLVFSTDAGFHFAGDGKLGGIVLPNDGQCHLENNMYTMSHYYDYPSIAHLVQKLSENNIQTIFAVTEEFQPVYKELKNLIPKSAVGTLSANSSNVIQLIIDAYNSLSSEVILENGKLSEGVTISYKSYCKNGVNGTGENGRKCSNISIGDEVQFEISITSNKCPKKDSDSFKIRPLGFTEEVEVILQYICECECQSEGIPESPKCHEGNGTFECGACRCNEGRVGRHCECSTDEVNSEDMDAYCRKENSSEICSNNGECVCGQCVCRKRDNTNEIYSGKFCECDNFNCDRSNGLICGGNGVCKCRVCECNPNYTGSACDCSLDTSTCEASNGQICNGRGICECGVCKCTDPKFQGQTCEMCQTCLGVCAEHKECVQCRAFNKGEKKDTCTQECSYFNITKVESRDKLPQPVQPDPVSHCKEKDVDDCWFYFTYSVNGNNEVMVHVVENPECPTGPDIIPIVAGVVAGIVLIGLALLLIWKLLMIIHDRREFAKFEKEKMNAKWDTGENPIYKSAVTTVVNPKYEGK
Chain of Integrin beta-1 (Homo sapiens) + Integrin alpha-4 (Homo sapiens) (P13612 whole entry, looked up): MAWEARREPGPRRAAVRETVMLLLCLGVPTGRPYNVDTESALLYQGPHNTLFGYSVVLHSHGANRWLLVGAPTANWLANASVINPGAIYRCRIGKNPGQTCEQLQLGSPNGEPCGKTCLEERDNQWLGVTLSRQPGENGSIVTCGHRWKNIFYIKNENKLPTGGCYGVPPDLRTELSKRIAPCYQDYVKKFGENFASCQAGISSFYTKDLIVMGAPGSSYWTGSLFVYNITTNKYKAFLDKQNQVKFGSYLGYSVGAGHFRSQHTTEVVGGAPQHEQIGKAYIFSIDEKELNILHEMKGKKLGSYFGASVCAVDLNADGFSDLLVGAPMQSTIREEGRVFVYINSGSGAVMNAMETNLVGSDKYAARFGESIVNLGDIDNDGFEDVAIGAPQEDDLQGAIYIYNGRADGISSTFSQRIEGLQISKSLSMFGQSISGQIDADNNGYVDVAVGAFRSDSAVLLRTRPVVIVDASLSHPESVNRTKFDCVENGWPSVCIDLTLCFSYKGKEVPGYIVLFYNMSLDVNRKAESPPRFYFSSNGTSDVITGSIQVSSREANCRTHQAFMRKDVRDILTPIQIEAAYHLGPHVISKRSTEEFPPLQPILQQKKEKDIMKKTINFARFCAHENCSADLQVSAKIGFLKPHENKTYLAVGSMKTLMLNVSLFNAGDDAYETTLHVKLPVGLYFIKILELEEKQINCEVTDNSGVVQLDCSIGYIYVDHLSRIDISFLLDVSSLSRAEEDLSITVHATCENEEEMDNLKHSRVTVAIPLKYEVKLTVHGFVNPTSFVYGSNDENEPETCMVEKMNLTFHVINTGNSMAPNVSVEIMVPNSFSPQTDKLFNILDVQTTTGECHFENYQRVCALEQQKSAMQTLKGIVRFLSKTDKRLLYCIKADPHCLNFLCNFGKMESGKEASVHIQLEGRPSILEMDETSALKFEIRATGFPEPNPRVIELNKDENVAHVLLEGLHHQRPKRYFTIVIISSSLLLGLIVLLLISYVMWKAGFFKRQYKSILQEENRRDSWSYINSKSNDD

The nature of assay [7]: calorie-restriction mimetic ROS inhibitors, yeast – validation compound set, pilot screen (AID 2706;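 active means superoxide response below 65% of plate, a cut near 3 SD across the whole screen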;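 further: yeast exposed to compound for one week at 30 degrees C before staining; 100% = mean of all compound wells on the same plate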). Particulars: S. cerevisiae aging, superoxide DHE fluorescence; at 10 µM, stronger effect = lower value.
In assay [8] the target is Beta-adrenergic receptor kinase 1 (Homo sapiens) (UniProt P25098). The assay can be described thus: GRK2 binders displacing RNA aptamer, biochemical, validation, human GRK2, bead flow cytometry (AID 488806;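 active means aptamer binding inhibition above 30%, about 3 SD of noise from non-fluorescent compounds; inactive means inhibition at or below 30%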). The conditions noted are these: bead-bound GRK2, FAM-aptamer displacement, at 10 µM, stronger effect = higher value.
Chain of Beta-adrenergic receptor kinase 1 (Homo sapiens) (P25098 whole entry, looked up): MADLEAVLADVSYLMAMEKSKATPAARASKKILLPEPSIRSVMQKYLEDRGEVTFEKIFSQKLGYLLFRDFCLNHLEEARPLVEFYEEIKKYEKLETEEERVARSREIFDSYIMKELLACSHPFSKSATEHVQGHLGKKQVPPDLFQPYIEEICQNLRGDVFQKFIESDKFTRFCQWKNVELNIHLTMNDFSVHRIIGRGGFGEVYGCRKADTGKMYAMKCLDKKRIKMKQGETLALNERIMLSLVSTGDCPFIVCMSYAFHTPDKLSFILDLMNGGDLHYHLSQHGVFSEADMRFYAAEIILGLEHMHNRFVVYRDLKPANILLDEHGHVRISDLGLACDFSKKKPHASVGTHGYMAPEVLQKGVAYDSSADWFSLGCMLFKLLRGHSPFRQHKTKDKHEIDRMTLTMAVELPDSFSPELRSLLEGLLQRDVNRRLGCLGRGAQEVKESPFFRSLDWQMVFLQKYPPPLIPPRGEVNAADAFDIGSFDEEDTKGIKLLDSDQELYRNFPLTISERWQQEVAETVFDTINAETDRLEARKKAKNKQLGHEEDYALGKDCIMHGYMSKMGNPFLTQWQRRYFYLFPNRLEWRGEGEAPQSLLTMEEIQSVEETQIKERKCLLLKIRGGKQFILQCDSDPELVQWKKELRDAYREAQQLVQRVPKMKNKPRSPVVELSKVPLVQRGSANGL
Assay [9] addresses Beta-2 adrenergic receptor (Homo sapiens) (UniProt P07550). The assay can be described thus: agonist-induced loss of surface beta2AR – cell-based, FAP fluorogen, flow cytometry, validation set, pilot screen (AID 504459;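 active means percent response above 42, roughly 3 SD of non-fluorescent test compounds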;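 further: agonist-driven loss of surface beta2AR via internalization measured by FAP dye flow cytometry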). The conditions noted are these: Am2.2-beta2AR cells, at 10 µM, stronger effect = higher value.
In assay [10] the target is AP-2 complex subunit beta (Homo sapiens) (UniProt P63010). The assay can be described thus: beta-arrestin/AP2 interaction blockers – biochemical, validation set, GST-AP2 beads, flow cytometry, pilot screen (AID 504541;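 active means inhibition above 54%, about 3 SD of non-fluorescent compounds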;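 further: AP2 carries R879A mutation and is captured from E. coli lysate; bead-bound FITC arrestin peptide fluorescence measuring arrestin peptide binding to AP2; 0% = DMSO wells and 100% = excess unlabeled arrestin peptide control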). Particulars: FITC arrestin peptide, at 10 µM, stronger effect = higher value, AP2 beta2 appendage fragment, R879A mutant.
Chain of AP-2 complex subunit beta (Homo sapiens) (P63010 whole entry, looked up, the tested form may be a part, one chain of several): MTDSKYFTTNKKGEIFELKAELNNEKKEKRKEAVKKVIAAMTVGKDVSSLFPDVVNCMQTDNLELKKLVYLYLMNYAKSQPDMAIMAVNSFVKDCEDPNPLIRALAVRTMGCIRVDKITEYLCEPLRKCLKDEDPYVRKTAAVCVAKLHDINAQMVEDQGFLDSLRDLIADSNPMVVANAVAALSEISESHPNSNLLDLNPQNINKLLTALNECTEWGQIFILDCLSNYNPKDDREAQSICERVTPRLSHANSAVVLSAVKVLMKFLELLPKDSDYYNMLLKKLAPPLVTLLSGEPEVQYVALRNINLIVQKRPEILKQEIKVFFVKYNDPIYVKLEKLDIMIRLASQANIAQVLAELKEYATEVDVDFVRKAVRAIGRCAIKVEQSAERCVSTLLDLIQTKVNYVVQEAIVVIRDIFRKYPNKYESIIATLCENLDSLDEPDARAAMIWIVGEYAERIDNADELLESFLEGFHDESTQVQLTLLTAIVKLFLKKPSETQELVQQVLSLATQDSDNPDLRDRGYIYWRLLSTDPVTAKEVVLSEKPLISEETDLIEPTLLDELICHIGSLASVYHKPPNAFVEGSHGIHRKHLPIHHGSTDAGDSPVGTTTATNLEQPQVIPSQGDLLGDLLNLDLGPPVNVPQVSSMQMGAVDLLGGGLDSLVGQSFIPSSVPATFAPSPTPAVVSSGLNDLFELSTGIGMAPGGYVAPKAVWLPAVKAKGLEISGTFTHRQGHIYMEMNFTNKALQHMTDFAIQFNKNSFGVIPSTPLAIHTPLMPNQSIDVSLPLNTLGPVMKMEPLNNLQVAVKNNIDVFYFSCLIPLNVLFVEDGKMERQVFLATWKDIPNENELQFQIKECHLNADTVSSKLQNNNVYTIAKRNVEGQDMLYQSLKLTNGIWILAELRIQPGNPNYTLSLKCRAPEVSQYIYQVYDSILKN
Assay [11] is described as follows: cytosolic pH regulators acting via V-ATPase – S. cerevisiae, pHLuorin, HTS validation (AID 504600; in the data active means response above about 15%;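 further: plate controls were DMSO for no effect and reference compound for full effect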). The conditions noted are these: V-ATPase proton transport, at 10 µM, stronger effect = higher value.
The subject of assay [12] is anti-desmoglein-3 scFv antibody binding to human DSG3. The assay can be described thus: blockers of pathogenic pemphigus antibody–desmoglein-3 binding – biochemical, validation compound set, bead-based, flow cytometry, pilot screen (AID 588368;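 active means binding below the plate cutoff, the plate median minus 3 SD, with a reading above zero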;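 further: signal is the median channel fluorescence of bead-bound GFP antibody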). The conditions noted are these: Protein G beads, DSG3-Fc, scFv-GFP binding, at 10 µM, stronger effect = lower value.
Assay [13] is described as follows: Nile Red efflux blockade in pump-expressing yeast – validation compound set, multiplex, phenotypic, pilot screen (AID 588506;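 active means efflux inhibition above 0.42, the validation set average plus 4 SD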;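 further: Nile Red retained in cells so higher fluorescence means more efflux inhibition; 0 = negative control wells and 1 = enniatin B 25 µM full block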). The conditions noted are these: S. cerevisiae pump-expressing triplex, Nile Red efflux flow cytometry; at 10 µM; stronger effect = higher value; the pumps come from Candida albicans.
Assay [14] addresses ATP-binding cassette sub-family B member 6 (Homo sapiens) (UniProt Q9NP58). As to the kind of experiment: blockers of ABCB6-driven porphyrin uptake – K562-ABCB6 cells, flow cytometry, validation set, pilot screen (AID 588550;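 active means inhibition above the screen-wide mean plus 3 SD, about 51%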;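 further: 0% = DMSO wells and 100% = benzethonium chloride 70 µM positive control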). Particulars: K562-ABCB6 porphyrin accumulation, 1 h, at 10 µM, stronger effect = higher value.
Assay [15] is described as follows: AML differentiation inducers, ER-HoxA9 marrow cells – cell-based, GFP/MAC1 double positive, flow cytometry, validation set, primary screen (AID 588685;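 active means differentiation response of at least 50%, scaled between solvent and reference control, from cells with both markers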;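 further: compound exposure lasts four days before antibody staining and flow analysis; 0% = DMSO wells and 100% = 5 µM fulvestrant positive control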). The conditions noted are these: stronger effect = higher value, normalized: vehicle 0, fulvestrant 100.
The nature of assay [16]: yeast AGP1-GFP level changes, GLN3 branch – cell-based, multiplex flow cytometry, S. cerevisiae, primary screen (AID 1887;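 active means GFP signal above the screen-wide mean plus 3 SD, that is over about 124.5% of the solvent control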;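 further: AGP1-GFP fusion strain of S. cerevisiae within a five-strain barcoded multiplex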). Particulars: 3 h, at 10 µM, stronger effect = higher value.
Assay [17] can be described thus: hit retest on RPL19A-GFP reporter strain – cell-based, S. cerevisiae, flow cytometry, cherry picks, mother/daughter gates, confirmation (AID 2270;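 active means GFP response below 50% of the DMSO control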). The conditions noted are these: 3 h, at 10 µM, stronger effect = lower value, 100 = same GFP as DMSO wells.
Assay [18] can be described thus: yeast TOR pathway reporter LAP4-GFP change – cell-based, cherry picks, flow cytometry, mother/daughter gates, confirmation (AID 2271;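 active means GFP response above 150% of the DMSO control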;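 further: ratio of sample to DMSO plate mean so 100% equals DMSO level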). Particulars: S. cerevisiae LAP4-GFP strain, 3 h, at 10 µM, stronger effect = higher value, 100 means same as DMSO control.
The nature of assay [19]: TOR pathway reporter MEP2-GFP, retest of hits – S. cerevisiae, flow cytometry GFP, cherry picks, confirmation (AID 2272;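 active means GFP response above 150% of the DMSO control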;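 further: ratio of well signal to plate DMSO mean so 100% equals DMSO level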). Particulars: S. cerevisiae MEP2-GFP strain, 3 h, at 10 µM, stronger effect = higher value.
Assay [20] can be described thus: TOR pathway CIT2 reporter hit retest – S. cerevisiae, GFP fusion, cherry picks, mother/daughter gates, confirmation (AID 2274;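 active means GFP response above 150% of the DMSO level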). The conditions noted are these: S. cerevisiae CIT2-GFP strain, flow cytometry, 3 h, at 10 µM, stronger effect = higher value.
[21] abbreviates: measured here: daughter cell gate.
Where [22] appears, read: measured here: mother cell gate.

The structures appear in SMILES notation. Records with an inconclusive call do not appear. The source made the active and inactive calls.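 How the source made its calls, unless noted: active means inhibition above 50%, about 3 SD of the validation set; inactive means the rest.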

Chain of Beta-2 adrenergic receptor (Homo sapiens) (P07550 whole entry, looked up): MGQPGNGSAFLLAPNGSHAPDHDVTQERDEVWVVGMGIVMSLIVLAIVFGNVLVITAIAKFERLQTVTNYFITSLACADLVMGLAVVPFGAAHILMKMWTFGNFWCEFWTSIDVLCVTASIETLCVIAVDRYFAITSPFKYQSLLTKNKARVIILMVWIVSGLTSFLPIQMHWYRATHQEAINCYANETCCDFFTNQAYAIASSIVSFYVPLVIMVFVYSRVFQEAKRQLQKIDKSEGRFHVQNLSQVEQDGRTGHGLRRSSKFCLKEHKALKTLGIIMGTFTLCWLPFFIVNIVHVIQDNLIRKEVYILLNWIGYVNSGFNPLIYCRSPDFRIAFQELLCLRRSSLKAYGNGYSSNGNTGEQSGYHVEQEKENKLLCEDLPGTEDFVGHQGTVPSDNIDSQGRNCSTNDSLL
Chain of ATP-binding cassette sub-family B member 6 (Homo sapiens) (Q9NP58 whole entry, looked up): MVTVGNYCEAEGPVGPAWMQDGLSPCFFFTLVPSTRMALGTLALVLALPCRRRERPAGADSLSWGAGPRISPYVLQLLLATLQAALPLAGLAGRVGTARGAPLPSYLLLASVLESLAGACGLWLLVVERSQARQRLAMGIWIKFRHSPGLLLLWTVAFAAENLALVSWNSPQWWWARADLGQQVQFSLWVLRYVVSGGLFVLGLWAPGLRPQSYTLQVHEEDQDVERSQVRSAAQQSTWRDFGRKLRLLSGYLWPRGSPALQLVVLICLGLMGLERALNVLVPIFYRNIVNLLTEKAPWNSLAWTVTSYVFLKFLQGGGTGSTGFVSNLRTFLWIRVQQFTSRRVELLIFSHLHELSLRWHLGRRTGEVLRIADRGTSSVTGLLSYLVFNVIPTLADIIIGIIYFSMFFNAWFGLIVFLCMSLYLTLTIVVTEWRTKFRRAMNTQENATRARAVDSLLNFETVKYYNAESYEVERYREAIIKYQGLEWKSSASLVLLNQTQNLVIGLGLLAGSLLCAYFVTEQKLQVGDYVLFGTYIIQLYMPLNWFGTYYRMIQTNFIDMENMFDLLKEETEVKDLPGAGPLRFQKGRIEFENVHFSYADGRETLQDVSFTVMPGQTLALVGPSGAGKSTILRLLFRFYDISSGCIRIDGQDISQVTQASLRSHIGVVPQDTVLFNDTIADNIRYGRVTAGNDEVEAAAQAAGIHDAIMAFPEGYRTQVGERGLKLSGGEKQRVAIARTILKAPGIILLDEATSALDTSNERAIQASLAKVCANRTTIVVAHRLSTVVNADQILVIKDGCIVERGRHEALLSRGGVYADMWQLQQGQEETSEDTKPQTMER

What is called inhibition is the drop in the measured response relative to a control, in per cent. For the molecule `CCN1CCN(C(=O)N[C@@H](C(=O)N[C@@H]2C(=O)N3[C@@H]2SC(C)(C)[C@@H]3C(=O)O)c2ccccc2)C(=O)C1=O`, the percent of DMSO control GFP in assay [1] is 94.4% (inactive). For the same molecule, the GFP response vs DMSO is 122% (inactive) in assay [2] and 74.3% (inactive) in [4]. In addition, the percent response of DMSO control in assay [3] was 103% (inactive). In addition, the double positive events in assay [5] is 69.1%. Besides, in assay [5], the vesicle binding response is 138% (inactive). Moreover, the inhibition in assay [6] was -5.18% (inactive); in assay [10] it was 3.29% (inactive); in assay [14] it was 7% (inactive). The superoxide response (% of plate) in assay [7] is 109% (inactive). Besides, the aptamer binding inhibition in [8] was 2% (inactive). Moreover, the response is -5.92% (inactive) in assay [9] and 1.38% (inactive) in assay [11]. In [12], the binding (% of control) was 103% (inactive). For the same molecule, the efflux inhibition (fraction of control) in assay [13] was 0.16 (inactive). Moreover, the differentiation response in [15] is 3.28% (inactive).

Consider `COc1ccc(NC(=O)C2CSC3c4ccccc4C(=O)N23)cc1` (centres undefined), for which, in assay [1], the percent of DMSO control GFP is 101% (inactive). The values for the GFP response vs DMSO in assay [2] and in assay [4] were 104% (inactive) and 105% (inactive), respectively. Also, the percent response of DMSO control in assay [3] is 96.5% (inactive). For the same molecule, in assay [16], the GFP response, % of DMSO is 98.8% (inactive). This molecule registered a double positive events in assay [5] of 77.8%. Besides, the inhibition in [6] is 0.25% (inactive); in assay [10] it was -0.6% (inactive); in assay [14] it was -2% (inactive). The superoxide response (% of plate) in assay [7] was 99.1% (inactive). Besides, the aptamer binding inhibition in assay [8] was 0% (inactive). Also, the response in [9] is 7.07% (inactive); in assay [11], 4.39% (inactive). For the same molecule, in assay [12], the binding (% of control) is 98.7% (inactive). In [13], the efflux inhibition (fraction of control) was -0.1 (inactive). In addition, the differentiation response in assay [15] was -0.18% (inactive).

In the case of `CC(=O)[C@@]1(O)CC[C@H]2[C@@H]3CCC4=CC(=O)CC[C@]4(C)[C@H]3CC[C@@]21C`, in assay [1], the percent of DMSO control GFP was 92.2% (inactive). In addition, the GFP response vs DMSO was 130% (inactive) in [2]; 97.4% (inactive) in assay [4]; 104% (inactive) in [17]; 99.5% in assay [17] (setting [21]); 105% in assay [17] (setting [22]); 97.8% (inactive) in [19]. For the same molecule, the percent response of DMSO control in [3] is 139% (active). Further, the GFP response relative to DMSO was 95% (inactive) in [18], 94.1% in assay [18] (measured here: daughter cell gate response) and 97.2% in [18] (measured here: mother cell gate response). Also, the results for the GFP response, % of DMSO in assay [20], in assay [20] (setting [21]) and in [20] (setting [22]) were 100% (inactive), 99.7% and 101%, respectively. Besides, the double positive events in assay [5] stood at 53.6%. The vesicle binding response in assay [5] was 216% (inactive). The inhibition was -13.9% (inactive) in [6], 42.9% (inactive) in assay [10] and 2% (inactive) in assay [14]. Besides, the superoxide response (% of plate) in assay [7] is 104% (inactive). Besides, the aptamer binding inhibition in assay [8] was -15% (inactive). Moreover, the response was -16.3% (inactive) in [9] and -8.27% (inactive) in assay [11]. Moreover, the binding (% of control) in [12] is 217% (inactive). Also, the efflux inhibition (fraction of control) in assay [13] is 0.27 (inactive). In assay [15], the differentiation response is 40.1% (inactive).

As for `Cc1ccc2[nH]c3c(c2c1)CN(C(=O)CN1CCSCC1)CC3`, in [1], the percent of DMSO control GFP is 100% (inactive). For the same molecule, the GFP response vs DMSO is 93% (inactive) in [2] and 102% (inactive) in assay [4]. In [3], the percent response of DMSO control is 101% (inactive). Also, the GFP response, % of DMSO in assay [16] is 101% (inactive). This molecule came in with a double positive events in assay [5] of 60.8%. Also, the vesicle binding response in assay [5] is 66.8% (inactive). Further, the inhibition in assay [6] was -51.3% (inactive); in [10] it was -3.3% (inactive). For the same molecule, the aptamer binding inhibition in assay [8] was 0% (inactive). For the same molecule, the values for the response in assay [9] and in assay [11] were -263% (inactive) and 0.82% (inactive), respectively. In addition, the binding (% of control) in assay [12] is 439% (inactive). In addition, the efflux inhibition (fraction of control) in assay [13] is -0.04 (inactive). Besides, in [15], the differentiation response was 28.6% (inactive).

In the case of `Cc1cc(C(C)(C)C)c(O)c(C)c1CC1=NCCN1`, the percent of DMSO control GFP in assay [1] was 103% (inactive). Moreover, the results for the GFP response vs DMSO in assay [2] and in [4] were 116% (inactive) and 94.1% (inactive), respectively. Further, the percent response of DMSO control in assay [3] was 114% (inactive). Moreover, in [5], the double positive events is 62.9%. Further, the vesicle binding response in [5] was 297% (inactive). Further, the inhibition in assay [6] was -29.4% (inactive); in assay [10], -0.66% (inactive); in assay [14] it was 12% (inactive). In assay [7], the superoxide response (% of plate) was 93.7% (inactive). For the same molecule, the aptamer binding inhibition in assay [8] was 1% (inactive). Moreover, the response in assay [9] was 8.56% (inactive); in assay [11] it was 0.6% (inactive). Moreover, in assay [12], the binding (% of control) was 106% (inactive). In assay [13], the efflux inhibition (fraction of control) is 0.34 (inactive). In assay [15], the differentiation response was 7.37% (inactive).
